Measurements from the supplement of paper PMC6992640.
± gives the standard deviation of the averaged measurements.

Tests used:
Experiment in all cases: cell viability (% of vehicle); higher = less cytotoxic
Settings in all cases: 10 µM; 72 h
[1] = tested on: HCI01 (cells of a triple-negative basal-like breast cancer xenograft)
[2] = tested on: HCI03 (cells of an ER-positive luminal breast cancer xenograft)
[3] = tested on: HCI09 (cells of a triple-negative luminal androgen receptor type breast cancer xenograft)
[4] = tested on: HCI11 (cells of an ER-positive luminal breast cancer xenograft)
[5] = tested on: HCI13 (cells of an ER-positive luminal breast cancer xenograft)
[6] = tested on: HCI16 (cells of a triple-negative basal-like breast cancer xenograft)
[7] = tested on: UCD52 (cells of a triple-negative basal-like breast cancer xenograft)
[8] = tested on: WHIM2 (cells of a triple-negative basal-like breast cancer xenograft)
[9] = tested on: WHIM30 (cells of a triple-negative basal-like breast cancer xenograft)
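Also: PDX cells carrying CMV promoter-driven luciferase, viability read as total photon flux per second by IVIS imaging following D-luciferin, vehicle control 0.1% DMSO.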

SMILES	cell viability [1]	cell viability [2]	cell viability [3]	cell viability [4]	cell viability [5]	cell viability [6]	cell viability [7]	cell viability [8]	cell viability [9]
CCCc1cc(C(N)=S)ccn1 [Protionamide]	90.1 ± 32	117	97.5 ± 3	89.2	117 ± 10	112	100.1 ± 0.95	84 ± 27	112 ± 7.7
Cl.NC12CC3CC(CC(C3)C1)C2 [Amantadine HCl]	136 ± 17	117	104 ± 1.4	98.7	120 ± 7.4	132	93.3 ± 2.1	107 ± 17	105 ± 1.4
NC(=O)c1cn(Cc2c(F)cccc2F)nn1 [Rufinamide]	93.3 ± 16	137	106 ± 14	99.1	103 ± 10	106	96.9 ± 3.1	93.3 ± 18	124 ± 1.8
O=C(NC(CO)C(O)c1ccc([N+](=O)[O-])cc1)C(Cl)Cl (stereo not given) [Chloramphenicol]	109 ± 15	128	102 ± 12	86.1	81.3 ± 6.8	90.9	92.9 ± 3.5	106 ± 27	100 ± 18
Cn1c(=O)c2[nH]cnc2n(C)c1=O [Theophylline]	98.1 ± 19	123	94 ± 22	66.9	92.4 ± 1.1	117	103 ± 5.6	86.5 ± 16	95.8 ± 16
NCCCC(O)(P(=O)([O-])O)P(=O)(O)O.[Na+] [Alendronate sodium]	102 ± 7.7	111	95.1 ± 18	97.3	97.6 ± 3.9	97.1	79 ± 5.8	93.7 ± 13	116 ± 8.4
COc1ccc2c(c1)C(=O)N(CCc1ccc(S(=O)(=O)NC(=O)NC3CCCCC3)cc1)C(=O)C2(C)C [Gliquidone]	89.2 ± 83	109	68.4 ± 19	91.4	94.6 ± 23	142	93.5 ± 11	130 ± 20	137 ± 19
CC1(c2nc3c(C(N)=O)cccc3[nH]2)CCCN1 (stereo not given) [ABT-888 (Veliparib)]	109 ± 7.5	120	108 ± 5.2	100	86.9 ± 14	91.1	94.2 ± 2	101 ± 14	121 ± 4.2
CN(C)CCc1c[nH]c2ccc(Cn3cncn3)cc12.O=C(O)c1ccccc1 [Rizatriptan Benzoate]	108 ± 11	118	137 ± 72	121	110 ± 21	106	102 ± 9.9	86.3 ± 21	124 ± 6.5
CC(OC1OCCN(Cc2nc(=O)[nH][nH]2)C1c1ccc(F)cc1)c1cc(C(F)(F)F)cc(C(F)(F)F)c1 (stereo not given) [Aprepitant]	81 ± 48	91.5	77.5 ± 16	86.9	35.8 ± 4.5	66.1	75.3 ± 3.8	100 ± 11	83.6 ± 3.1
CO[C@H]1/C=C/O[C@@]2(C)Oc3c(C)c(O)c4c(c3C2=O)C2=NC3(CCN(CC(C)C)CC3)NC2=C(NC(=O)/C(C)=C\C=C\[C@H](C)[C@H](O)[C@@H](C)[C@@H](O)[C@@H](C)[C@H](OC(C)=O)[C@@H]1C)C4=O [Rifabutin]	56.1 ± 34	116	57.3 ± 27	83.2	113 ± 16	121	81.2 ± 1.8	79.1 ± 27	143 ± 7.7
CNCC(O)c1ccc(O)c(O)c1 [L-Adrenaline]	131 ± 58	137	142 ± 37	110	121 ± 32	138	112 ± 15	102 ± 7.6	162 ± 8.5
O=c1cc[nH]c(=S)[nH]1 [2-Thiouracil]	107 ± 6.1	139	94.4 ± 19	103	82.4 ± 8.2	112	91.8 ± 2.9	117 ± 34	178 ± 5.9
COCCCOc1cc(CC(CC(N)C(O)CC(C(=O)NCC(C)(C)C(N)=O)C(C)C)C(C)C)ccc1OC.COCCCOc1cc(CC(CC(N)C(O)CC(C(=O)NCC(C)(C)C(N)=O)C(C)C)C(C)C)ccc1OC.O=C(O)C=CC(=O)O (stereo not given) [Aliskiren Hemifumarate]	117 ± 11	157	107 ± 8.5	97.2	107 ± 2.1	148	108 ± 13	123 ± 14	140 ± 14
O=C(O)c1cc(=O)c2ccccc2o1 [Chromocarb]	124 ± 23	119	96.2 ± 1.6	78.7	71.6 ± 5.2	111	92.59 ± 0.2	103 ± 11	85.9 ± 2.8
O=C(NC(Cc1cc(=O)[nH]c2ccccc12)C(=O)O)c1ccc(Cl)cc1 (stereo not given) [Rebamipide]	92.4 ± 31	129	88.63 ± 0.71	97	117 ± 5.6	102	100 ± 6.4	86.2 ± 10	115 ± 8.9
Cn1cnc([N+](=O)[O-])c1Sc1ncnc2nc[nH]c12 [Azathioprine]	98.2 ± 32	119	106 ± 26	87	65 ± 8.7	151	129 ± 18	71.1 ± 10	110 ± 8.8
C=CC(=O)N1CCCC(n2nc(-c3ccc(Oc4ccccc4)cc3)c3c(N)ncnc32)C1 (stereo not given)	80.2 ± 24	69	56.2 ± 21	83.8	87.9 ± 8.6	55.6	76.7 ± 4.3	70.4 ± 7.2	103 ± 9.7
CCCc1nc(C)c2c(=O)nc(-c3cc(S(=O)(=O)N4CCN(CC)CC4)ccc3OCC)[nH]n12 [Vardenafil]	98.2 ± 24	169	113 ± 14	97.3	102 ± 5.5	127	109 ± 12	97.77 ± 0.38	107 ± 1.9
CCCNCC(O)COc1ccccc1C(=O)CCc1ccccc1.Cl (stereo not given) [Propafenone HCl]	90.3 ± 6.7	119	96 ± 14	87.2	95.3 ± 7	101	76.9 ± 7.8	86.9 ± 20	115 ± 6.6

SMILES	cell viability [1]	cell viability [2]	cell viability [3]	cell viability [4]	cell viability [5]	cell viability [6]	cell viability [7]	cell viability [8]	cell viability [9]
CCCNS(=O)(=O)Nc1ncnc(OCCOc2ncc(Br)cn2)c1-c1ccc(Br)cc1 [Macitentan]	75.9 ± 56	109	65 ± 16	91.4	51.7 ± 28	91.8	75.383 ± 0.03	77.1 ± 37	101.4 ± 0.41
CC(C)(OCc1nn(Cc2ccccc2)c2ccccc12)C(=O)O [Bindarit]	86.5 ± 68	133	95.7 ± 2.3	86.6	136 ± 0.14	117	83.1 ± 3.1	110 ± 19	149 ± 27
COc1cc(C=CC(=O)N2CCN(CC(=O)N3CCCC3)CC2)cc(OC)c1OC.O=C(O)C=CC(=O)O [Cinepazide maleate]	90.6 ± 5.7	130	94.4 ± 8.9	94.4	81.9 ± 12	106	121 ± 8.9	111 ± 17	102 ± 8.3
[I-].[K+] [Potassium Iodide]	98.5 ± 37	134	97 ± 8.2	97.4	169 ± 3.2	127	102 ± 6.1	82 ± 5.4	121 ± 7.5
O=S(=O)([O-])Oc1ccc(C(c2ccc(OS(=O)(=O)[O-])cc2)c2ccccn2)cc1.[Na+].[Na+] [Sodium Picosulfate]	103 ± 33	119	102 ± 6	86.7	116 ± 6.3	117	90.71 ± 0.14	91.2 ± 20	101 ± 5.3
CC(C)c1nc(CN(C)C(=O)NC(CCN2CCOCC2)C(=O)NC(CCC(Cc2ccccc2)NC(=O)OCc2cncs2)Cc2ccccc2)cs1 (stereo not given) [Cobicistat (GS-9350)]	83.3 ± 3.6	74.2	53.3 ± 17	52.3	64.4 ± 11	128	67 ± 4.4	78.1 ± 3.2	96.6 ± 3.7
Clc1ccc2c(c1)C(N1CCNCC1)=Nc1ccccc1O2 [Amoxapine]	96.5 ± 15	104	87.5 ± 8.7	85	88 ± 2.5	94.9	100 ± 40	91.7 ± 7.3	197 ± 18
CN(CC/C=C1C2=CC=CC=C2C=CC3=CC=CC=C3\1)C.Cl [Cyclobenzaprine HCl]	98.1 ± 17	95.1	73.5 ± 0.81	84.5	131 ± 4.4	92.3	76.4 ± 0.93	89.6 ± 14	89.9 ± 1.5
CN(C)CCC=C1c2ccccc2Sc2ccc(Cl)cc21 [Chlorprothixene]	85.8 ± 14	87.1	71.9 ± 13	93.9	105 ± 2.6	83.8	54.4 ± 2.5	49.9 ± 20	124 ± 13
CN1CCC(=C2c3ccccc3CC(=O)c3sccc32)CC1.O=C(O)C=CC(=O)O [Ketotifen Fumarate]	120 ± 23	125	135 ± 31	102	135 ± 13	173	95.4 ± 4.4	84.4 ± 3.9	154 ± 5.5
CN1CCN(c2nc(C3=C(c4c[nH]c5ccccc45)C(=O)NC3=O)c3ccccc3n2)CC1 [Sotrastaurin (AEB071)]	134 ± 40	102	173 ± 34	136	109 ± 1.9	111	63.9 ± 1.5	195 ± 10	111 ± 6.1
CN1C2CCCC1CC(NC(=O)c1nn(C)c3ccccc13)C2 (stereo not given) [Granisetron]	112 ± 1.8	119	108 ± 9.4	81.8	108 ± 12	89.3	105 ± 4.6	110 ± 28	133 ± 31
O=NN(CCCl)C(=O)NC1CCCCC1 [Lomustine]	94.4 ± 38	115	93.2 ± 13	95.2	83.2 ± 8.6	146	80.2 ± 12	91.3 ± 13	125 ± 10
Cc1ccc(=O)n(-c2ccccc2)c1 [Pirfenidone]	92.4 ± 3	99.8	103 ± 26	89.4	106 ± 4.5	91.3	85.5 ± 5.1	97 ± 15	111 ± 11
CC(O)C1C(=O)N2C(C(=O)O)=C(SC3CNC(CNS(N)(=O)=O)C3)C(C)C12 (stereo not given) [Doripenem]	91.4 ± 3.9	103	143 ± 73	106	99.2 ± 19	85.2	82.7 ± 7.5	93.3 ± 19	90.3 ± 15
CC(O)C1C(=O)N2C(C(=O)O)=C(SC3CNC(C(=O)N(C)C)C3)C(C)C12 (stereo not given) [Meropenem]	103 ± 7	106	87.1 ± 6.1	95.1	98.6 ± 2.3	103	73.2 ± 6.8	83.4 ± 4.6	112 ± 5.1
CC12C=CC(=O)C=C1CCC1C2C(=O)CC2(C)C1CCC2(O)C(=O)CO (stereo not given) [Prednisone]	71.1 ± 46	93.9	118 ± 37	98.9	165 ± 8.5	138	103 ± 3.1	92.6 ± 38	130 ± 13
Cc1ncc(CO)c(CO)c1O.Cl [Pyridoxine HCl]	89.2 ± 31	121	90.1 ± 4.5	91.9	117 ± 18	107	99.9 ± 5.3	86.6 ± 2.4	100 ± 3.4
Cn1c(=O)c2c(ncn2CC(O)CO)n(C)c1=O (stereo not given) [Dyphylline]	98.4 ± 7.5	122	98 ± 15	114	117 ± 14	85.9	90.2 ± 3.7	104 ± 1.1	119 ± 24
COC1=CC=C(/C(C2=CC=C(OC)C=C2)=C(Cl)/C3=CC=C(OC)C=C3)C=C1 [Chlorotrianisene]	85.2 ± 4.9	125	86.2 ± 23	101	76.3 ± 15	95.5	89.8 ± 13	95 ± 1.6	96.58 ± 0.32
